From PubChem BioAssay
Results filed as inconclusive are left out. Activity calls are given as the source filed them. Unless noted, how the calls were made is not given here.

What was measured:
[1] = viability loss in pontine glioma line – cell-based, SU-DIPG-XVII, MIPE5.0, CellTiter-Glo, qHTS, dose response (AID 1347060; cut-off not given, nearly all actives have AC50 up to about 26 µM;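 further: cells exposed to compound for 48 hours before viability readout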); details: CellTiter-Glo ATP luminescence
[2] = viability loss in pontine glioma line – cell-based, SU-DIPG-XIII, MIPE4.0, CellTiter-Glo, qHTS, dose response (AID 1347061; cut-off not given, nearly all actives have AC50 up to about 37 µM;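 further: cells exposed to compound for 48 hours before readout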); details: CellTiter-Glo ATP luminescence
[3] = JHH-DIPG-1 glioma cell viability, MIPE5.0 library, CellTiter-Glo luminescence, qHTS (AID 1347067; cut-off not given, nearly all actives have AC50 up to about 26 µM;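 further: cells exposed to compound for 48 hours before readout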); details: JHH-DIPG-1 glioma viability, CellTiter-Glo ATP luminescence
[4] = tested on: Aerobactin synthetase IucA (Klebsiella pneumoniae); experiment: inhibition of K. pneumoniae IucA enzyme – biochemical, Tocris library, absorbance (AID 1345561); details: purified IucA enzyme assay, absorbance (OD) read-out; stronger effect = lower value;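 tested at 8 µM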;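 further: 100% = enzyme without compound and 0% = no enzyme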
[5] = signal quenchers or enhancers, Cy5 substrate/SSB – biochemical, NIH Clinical Collection, E. coli SSB, artefact control for HCV NS3 helicase inhibitor project (AID 743268); details: Cy5-oligo bound E. coli SSB, fluorescence interference
[6] = tested on: Hepatitis C virus NS3 helicase; experiment: blockers of NS3h binding to DNA – biochemical, fluorescence polarization, NIH Clinical Collection, primary screen (AID 743270); details: NS3 helicase binding to Cy5-dT15 DNA, stronger effect = higher value, concentration not given here
[7] = target: Single-stranded DNA-binding protein (Escherichia coli (strain K12)) (UniProt P0AGE0); experiment: SSB-ssDNA binding inhibitors – biochemical, fluorescence polarization, NIH Clinical Collection, counter-screen for HCV NS3 helicase inhibitor project (AID 743271; in the data active means inhibition above about 28%); details: E. coli SSB-DNA binding, stronger effect = higher value, concentration not given here
[8] = compounds distorting NS3 helicase fluorescence signal – biochemical, NIH Clinical Collection, artefact control for HCV NS3 helicase inhibitor project (AID 743272); details: fluorescence interference counterscreen, HCV NS3 helicase assay; stronger effect = lower value;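 further: HCV NS3 helicase with a Cy5 labelled single stranded DNA probe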
[9] = viability loss in pontine glioma line – cell-based, SU-DIPG-IV, MIPE4.0, CellTiter-Glo, qHTS, dose response (AID 1347063; cut-off not given, nearly all actives have AC50 up to about 30 µM;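 further: compound exposure lasted 48 hours before the viability readout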); details: CellTiter-Glo ATP luminescence
[10] = growth inhibition of DIPG cells – cell-based, MIPE4.0 library, CellTiter-Glo luminescence, qHTS (AID 1347066; cut-off not given, nearly all actives have AC50 up to about 30 µM;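 further: cells exposed to compound for 48 hours before readout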); details: SU-DIPG-VI viability, CellTiter-Glo ATP luminescence
[11] = growth inhibition of DIPG cells – cell-based, MIPE5.0 library, qHTS (AID 1347068; cut-off not given, nearly all actives have IC50 up to about 30 µM); details: SU-DIPG-XXV viability
[12] = growth inhibition, single agent or in combination, cell-based, chromothripsis tumors, cisplatin or BGB combos (AID 1671449; in the data active means inhibition above about 80%;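 further: cells exposed for 96 hours; 0% = vehicle DMSO and 100% = killing by high DMSO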); details: LFS_MB_P medulloblastoma cells
[13] = growth inhibition, single agent and combos, cell-based, chromothripsis tumors, cisplatin or BGB combos (AID 1671450; in the data active means inhibition above about 80%;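 further: cells exposed to compound for four days; 0% = vehicle DMSO and 100% = cell killing by high DMSO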); details: HDN33 neuroblastoma cells, stronger effect = higher value
[14] = growth inhibition, single agents and combos, ICB984, cell-based, cisplatin or BGB combos, synergistic combos for chromothripsis tumors (AID 1671451); details: ICB984 medulloblastoma cells, drug combinations, stronger effect = higher value;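 further: cells exposed for 96 hours before readout; 0% = vehicle DMSO and 100% = killing by high DMSO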
[15] = growth inhibition, single agents and combos, HTB85, cell-based, BGB or cisplatin IC20 combos, synergistic combos for chromothripsis tumors (AID 1671453; in the data active means inhibition above about 80%;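 further: cells exposed for 96 hours before readout; 0% = vehicle DMSO and 100% = high DMSO killing control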); details: HTB85 osteosarcoma cells, drug combinations, stronger effect = higher value
F380Y/beta4 = experiment: BK channel mutant inhibitors and activators – cell-based, U2OS BacMam, thallium flux, beta subunits, selectivity assay, profiling panel (AID 1259406;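 active means thallium flux through the channel raised or lowered by more than 3 SD from vehicle-only wells, actives on both sides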;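 further: initial slope of Thallos dye fluorescence rise after thallium is added; log ratio against the mean of 0.3% DMSO vehicle wells on the same plate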); details: U2OS BacMam BK variants, at 30 µM
[16] = target: Calcium-activated potassium channel subunit alpha-1 (Homo sapiens) + Leucine-rich repeat-containing protein 26 (Homo sapiens) (UniProt Q12791+Q2I0M4); experiment: as above; details: U2OS BacMam BK variants, F380Y/Slo1WT/gamma1, at 30 µM
Chain of Calcium-activated potassium channel subunit alpha-1 (Homo sapiens) + Leucine-rich repeat-containing protein 26 (Homo sapiens) (Q2I0M4 whole entry, looked up, one chain of several): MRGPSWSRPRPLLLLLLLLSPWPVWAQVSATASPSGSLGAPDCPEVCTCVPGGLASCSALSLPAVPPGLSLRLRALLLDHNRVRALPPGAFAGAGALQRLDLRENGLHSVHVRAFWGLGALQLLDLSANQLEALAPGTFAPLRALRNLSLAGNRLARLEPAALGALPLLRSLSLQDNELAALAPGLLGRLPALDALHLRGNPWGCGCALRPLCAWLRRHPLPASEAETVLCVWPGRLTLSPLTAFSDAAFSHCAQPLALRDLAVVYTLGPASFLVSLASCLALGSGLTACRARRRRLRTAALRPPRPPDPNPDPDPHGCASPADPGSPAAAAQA

R275C/beta4 = experiment: as above; details: U2OS BacMam BK variants, at 30 µM

For `C=C(C)[C@H]1Cc2c(ccc3c2O[C@@H]2COc4cc(OC)c(OC)cc4[C@@H]2C3=O)O1`, the AC50 [1] was 1.32 µM (active), the outcome [2] was “inactive” and the AC50 [3] was 1.48 µM (active).

With `c1ccc2nc(N3CCNCC3)ccc2c1` the remaining activity [4] was 102% (inactive).

In the case of `O=C(O)CCCc1ccc(N(CCCl)CCCl)cc1`, the fluorescence ratio [5] is reported as 1.06 (inactive), the inhibition [6] is reported as -5% (inactive) and the inhibition [7] is reported as -4.29% (inactive). The fluorescence ratio [8] was 1.01 (inactive), the AC50 [1] was 0.934 µM (active) and the outcome [2] was “inactive”. The outcome [9] was “inactive”, the outcome [10] was “inactive” and the AC50 [3] was 16.6 µM (active). For the same compound, the outcome [11] was “inactive”, the inhibition ([12]; at 0.5 µM, stronger effect = higher value) was -42.9% (inactive) and the inhibition ([12]; measured here: combination with BGB IC20, at 0.005 µM) was -28.5%. The inhibition ([12]; measured here: combination with BGB IC40, at 0.005 µM) was -27.3%, the inhibition ([12]; measured here: combination with BGB IC40, at 0.05 µM) was -24.4% and the inhibition ([12]; measured here: combination with cisplatin, at 0.5 µM, stronger effect = higher value) was -49.6%. The inhibition ([12]; measured here: combination with cisplatin, at 5 µM, stronger effect = higher value) was -22.6%, the inhibition ([13]; BGB combo, at 5 µM) was -4.28% and the inhibition ([13]; at 0.5 µM) was -4.71% (inactive). For the same compound, the inhibition ([13]; cisplatin combo, at 5 µM) was -10.3%, the inhibition ([13]; measured here: with BGB IC20 combination, at 0.5 µM) was -8.37% and the inhibition ([13]; measured here: with cisplatin IC20 combination, at 0.5 µM) was 15.9%. The inhibition ([13]; single agent, at 5 µM) was -10.9%, the inhibition ([14]; BGB IC20 combo, at 0.005 µM) was -3.85% and the inhibition ([14]; BGB IC40 combo, at 0.005 µM) was -23.1%. For the same compound, the inhibition ([14]; BGB IC40 combo, at 0.05 µM) was -2.9%, the inhibition ([14]; at 0.5 µM) was -29% (inactive) and the inhibition ([14]; cisplatin combo, at 0.05 µM) was -2.9%. It also gave an inhibition ([14]; cisplatin combo, at 0.5 µM) of -34.6%, an inhibition ([14]; cisplatin combo, at 5 µM) of -18.5% and an inhibition ([14]; measured here: 5 uM single agent, at 5 µM) of -8.66%. The inhibition ([15]; at 0.5 µM) was -18.7% (inactive), the inhibition ([15]; measured here: with BGB IC20, at 0.5 µM) was -46.7% and the inhibition ([15]; measured here: with BGB IC20, at 5 µM) was -21.9%. It also gave an inhibition ([15]; measured here: with cisplatin IC20, at 0.5 µM) of -11%, an inhibition ([15]; measured here: with cisplatin IC20, at 5 µM) of -8.05% and an inhibition ([15]; single agent, at 5 µM) of -6.46%. For the same compound, the log fold change Tl+ flux (F380Y/beta4) was -0.0475 (inactive), the log fold change Tl+ flux [16] was -0.00393 (inactive) and the log fold change Tl+ flux (R275C/beta4) was -0.00696 (inactive).

With `O=C(CCCN1CCC2(CC1)C(=O)NCN2c1ccccc1)c1ccc(F)cc1` the remaining activity [4] was 101% (inactive).

For `CC(C)N(CCC(C(N)=O)(c1ccccc1)c1ccccn1)C(C)C` (stereo unspecified), the fluorescence ratio [5] was 0.1 (active), the inhibition [6] was -3.18% (inactive) and the inhibition [7] was -3.53% (inactive). The fluorescence ratio [8] was 1.04 (inactive), the log fold change Tl+ flux (F380Y/beta4) was 0.017 (inactive) and the log fold change Tl+ flux [16] was 0.0168 (inactive). The log fold change Tl+ flux (R275C/beta4) was -0.0304 (inactive).
